The list is not random: actives were taken first. Their share in the collection is about 1.3%.
Vif-APOBEC3F blk – Vif-A3F binding inhibition; HeLa A3F-eYFP + Vif (tagged APOBEC3F with the HIV-1 protein that degrades it), YFP fluorescence increase; Potency, µM (series often up to 46.1 µM), inactives show at the top dose activity, negative = active; actives 0.2% (n = 390,000); also: potency is read from the fitted curve at half-maximal effect; % of control where 0% means no effect; nearly all actives have a fitted effect of over 65% in size
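HeLa cells stably expressing Vif plus C-terminally eYFP-tagged A3F were seeded, incubated overnight at 37 deg C, dosed with compound, incubated overnight again at 37 deg C. Yellow fluorescence (Ex 488/Em 500-530) reported blocked Vif-mediated A3F-eYFP degradation.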
12-LOX inh – inhibitors of human 12S-lipoxygenase ALOX12; actives 1.1% (n = 580,000); purified 12hLO, xylenol orange hydroperoxide absorbance; Potency, µM (top dose mostly 108 µM), without a hit: top-dose activity change, negative = inhibition, hits mostly inhibitors; AID 1671190; P18054; also: potency is read from the fitted curve at half-maximal effect; % is scaled to controls: 0 for no effect and ±100 for the full control effect
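Purified human 12hLO (150 nM final) in 25 mM Hepes, 0.01% Triton X-100, pH 7.0 was preincubated 15 min at room temperature with compound. Then 40 uM arachidonic acid was added, 30 min. Hydroperoxide was read by Fe-XO absorbance ratio 573/405 nm.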
TRPML1 ag – human mucolipin-1 channel agonism; activation, % (concentration not given with the values); AID 624414; actives 0.12% (n = 410,000); TRPML1-expressing cells, Ca2+ dye fluorescence, FDSS; Q9GZU1; in the data active = activation above about 50%; inconclusive = mostly about 30% to 49%; also: 0% is about no effect
Target sequence (Q9GZU1 whole entry, looked up): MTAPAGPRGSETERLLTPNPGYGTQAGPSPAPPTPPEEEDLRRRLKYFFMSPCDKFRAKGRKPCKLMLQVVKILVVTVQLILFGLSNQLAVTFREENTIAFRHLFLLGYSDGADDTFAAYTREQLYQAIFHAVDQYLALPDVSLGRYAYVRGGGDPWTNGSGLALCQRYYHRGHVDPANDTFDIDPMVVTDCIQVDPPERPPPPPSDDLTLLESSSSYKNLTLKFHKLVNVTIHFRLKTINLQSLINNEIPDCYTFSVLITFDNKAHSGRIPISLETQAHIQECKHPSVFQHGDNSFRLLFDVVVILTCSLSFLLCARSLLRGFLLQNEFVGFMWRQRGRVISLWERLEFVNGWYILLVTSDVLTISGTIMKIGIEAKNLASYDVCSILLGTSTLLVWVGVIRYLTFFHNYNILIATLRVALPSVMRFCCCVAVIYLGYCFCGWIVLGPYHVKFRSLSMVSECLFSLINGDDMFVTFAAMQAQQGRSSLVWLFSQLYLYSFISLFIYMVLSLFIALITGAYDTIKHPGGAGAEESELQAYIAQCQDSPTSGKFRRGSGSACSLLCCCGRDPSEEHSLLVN
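Cells: TRPML1-DL, 1X Tet inducer, ~16 h at 37 degrees C/5% CO2. Dye: ABD Ca8 no-wash + quencher, 45-90 min RT. Read: 10 s baseline, compound add, 110 s agonist phase; 54-4 EC80 (4uM final), 110 s antagonist phase.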
TRPML1 blocker – blocks the human TRPML1 channel | Q9GZU1 | TRPML1-inducible cells, Ca2+ dye fluorescence, FDSS; active compounds read low; inhibition of EC80 agonist-evoked calcium signal | activity change, negative = inhibition, % (no concentration beside the values) | actives 0.02% (n = 390,000); in the data active = activity change below about -50%; inconclusive = between about -30% and that limit;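 also: stimulus is agonist 54-4 at its EC80 concentration; % is scaled to controls: 0 for no effect and ±100 for the full control effect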
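TRPML1-DL cells, Tet-induced overnight (~16 h, 37 °C) at 1,500 cells/well, were loaded with Ca8 no-wash dye plus quencher for 45-90 min at room temperature. Compounds were pinned during FDSS kinetic reading; agonist 54-4 at EC80 (4 uM final) then added.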
Glioma ERSR ind – ER stress response induction in glioma. U87-MG GRP78 promoter luciferase reporter, 16 h. Potency, µM, without a hit: top-dose activation, actives largely listed as activators. actives 0.02% (n = 420,000). AID 602332; also: potency is read from the fitted curve at half-maximal effect; series mostly up to about 76 µM; % of control where 0% means no effect; nearly all actives have a fitted effect of over 35% in size
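Stably transfected U87-MG glioma cells carrying a GRP78-based luciferase sensor; 16 h compound incubation. Luminescence end-point read 10 min after Bright-Glo addition at room temperature.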
Vif-A3G inh – inhibitors of Vif-APOBEC3G interaction. Q9HC16. actives 0.076% (n = 410,000). Potency, µM (titrated, usually from 46.1 µM), inactives show top-dose activity, negative = active, most hits filed as inhibitors. HeLa A3G-eYFP + Vif (tagged APOBEC3G with the HIV-1 protein that degrades it), YFP fluorescence, overnight; also: potency is read from the fitted curve at half-maximal effect; % is scaled to controls: 0 for no effect and ±100 for the full control effect; nearly all actives have a fitted effect of over 60% in size
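HeLa cells stably expressing Vif and C-terminally eYFP-tagged A3G, seeded overnight at 37 deg C, then exposed to compound by pintool overnight at 37 deg C. Rise in yellow fluorescence (Ex 488/Em 500-530, Acumen) marks blocked Vif-driven A3G degradation.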
* hit, by the source's call; ? = inconclusive; . = not tested or not shown; ! = not confirmed by another sample; [ ] = remark or other dose. Unless noted, calls follow the shape of the dose curve; as a rule, active = well fitted curve in the direction sought with a large enough effect; inconclusive = small, poorly fitted or top-dose-only effect, or another doubt; inactive = no such curve, though single readings can be large; an effect the other way counts as inactive or inconclusive.

SMILES	Vif-APOBEC3F blk	12-LOX inh	TRPML1 ag	TRPML1 blocker	Glioma ERSR ind	Vif-A3G inh
O=C(NNc1ccccc1C(F)(F)F)c1sccc1Br	6%	40µM*	-1	18	-1%	-8%
COc1ccc(NS(=O)(=O)c2ccc(NC(=S)NC(=O)c3cccnc3)cc2)nn1	-12%	?	-1	13	4%	1%
Clc1ccccc1-c1cc(NCc2cccnc2)ncn1	.	-18%	.	.	-1%	.
O=C1Nc2ccccc2SC(c2ccccc2)C1O (stereo not drawn)	2%	13µM*	0	16	-3%	0%
Clc1ccc(Nc2ncnc3c2cnn3-c2ccccc2)cc1	?	25µM*	0	26	2%	-16%
CCc1ccc(Nc2n[n+](-c3ccccc3)c(-c3c(Cl)cccc3Cl)s2)cc1	10%	?	-1	41	-11%	-7%
CN(C)c1ccc(/C=C(\C#N)C(=O)c2ccccc2)cc1	?	6%	72*	?	6%	1%
O=C1NC2c3c(Cl)sc(Cl)c3C(=O)C2O1 (stereo not drawn)	-3%	40µM*	1	-6	-14%	-5%
Cc1cc(C)cc(NC(=O)CN(C)S(=O)(=O)c2ccc3[nH]c4c(c3c2)CCCC4)c1	0%	-7%	2	21	-2%	4%
C=CCOc1ccccc1NC(=O)c1cccc(C)c1	.	6%	.	.	.	.
C=CCSc1ccccc1NC(=O)c1cc(C)cc(C)c1	.	35µM*	.	.	.	.
CCCOc1ccc(N)cc1N	22µM*	?	0	-25	-12%	?
O=C(NCCc1ccc(Cl)cc1)c1ccncc1	.	-24%	.	.	.	.
CCOC(=O)CSc1nnc(NC(=O)CN2CCCCC2)s1	-23%	6.3µM*	-1	-7	-6%	-6%
O=[N+]([O-])c1ccccc1C(=Nc1ccccc1)c1c(O)cc(O)cc1O	-3%	45µM*	-1	35	-4%	-25%
COc1ccc(-c2nn(-c3ccccc3)cc2C(=O)NCCN2CCOCC2)cc1	.	-5%	.	.	.	.
CCCCCn1nc(C(=O)Oc2ccc(C(=O)CC)cc2)c2ccccc2c1=O	.	-30%	.	.	.	.
Cc1ccc(NC(=S)/N=C(\N)Nc2nc(C)c3cc(C)ccc3n2)c(C)c1	-17%	?	3	18	-4%	-6%
COc1ccc(C2=NS(=O)(=O)N(C)C(C(=O)Nc3cccc(O)c3)=C2)cc1OC	.	-3%	.	.	.	.
Cn1c(/C=C/c2ccc([N+](=O)[O-])o2)nc2ccccc2c1=O	11µM*	.	0	-17	-9%	2.8µM*
Cc1ccc2nc(C3CCN(Cc4ccc(-c5cccs5)cc4)CC3)[nH]c(=O)c2c1	.	35µM*!	.	.	.	.
O=C(CNC(=O)c1[nH]c2ccccc2c1Cl)NCc1ccccc1	.	-6%	.	.	.	.
COc1ccc2c(c1)CSC(c1ccccc1)C2=O (stereo not drawn)	-15%	35µM*	-1	12	2%	1%
CC(=O)c1c(C)[nH]c(C(=O)C(C)Sc2ccc(F)c(Cl)c2)c1C (stereo not drawn)	.	45µM*	.	.	.	.
O=C(CCS(=O)(=O)c1cc2c3c(c1)CCN3C(=O)CC2)NCc1ccc(Cl)cc1	1%	-8%	-1	-12	-2%	1%
SMILES	Vif-APOBEC3F blk	12-LOX inh	TRPML1 ag	TRPML1 blocker	Glioma ERSR ind	Vif-A3G inh
Cn1cc(/C=C/c2ccnc3ccccc23)c2ccccc21	.	.	11	.	0%	10µM*
O=C(NCc1ccco1)C1c2ccccc2C(=O)N(C2CCCC2)C12CCCC2 (stereo not drawn)	.	55%	.	.	.	.
Cc1cccc(CSCc2ccc(-c3nc(-c4ccc(Br)cc4)no3)o2)c1	.	3.5µM*	.	.	.	.
O=C(/C=C/c1ccco1)N1CCC(Cc2ccccc2)CC1	-20%	13%	-1	-12	4%	-23%
S=C(Nc1cccc2ccccc12)NC1CCCCC1	?	45µM*	-1	33	7%	0%
COc1cccc(/C=N/n2c(C3CCCCC3)n[nH]c2=S)c1	-9%	?	2	16	-4%	7.1µM*
NC1=NC(=O)/C(=C\c2ccc(-c3ccccc3[N+](=O)[O-])o2)S1	.	.	0	.	.	.
CCN1CCCC1CNC(=O)c1nc(-c2ccc3cc[nH]c3c2)no1 (stereo not drawn)	.	-28%	.	.	.	.
Cc1cccc(N2CCN(C(=O)c3ccc4nccnc4c3)CC2C)c1 (stereo not drawn)	-4%	-20%	-1	18	-1%	-6%
Cc1ccccc1-c1ccc(COc2ccc3c(cnn3CCC(=O)O)c2)cc1	.	45µM*	.	.	.	.
CCCCCNc1nc2c(c(=O)n(Cc3ccccc3Cl)c(=O)n2C)n1C	.	8%	.	.	.	.
C[C@H](NC(=O)[C@@H]1CSC2c3ccccc3C(=O)N21)C(=O)NC1CCCC1 (stereo partly drawn)	-7%	13%	0	-3	-3%	5µM*
CC1CC(NC(=O)C2CCC2)CC(C)(C)C1 (stereo not drawn)	.	17%	.	.	.	.
COc1ccc(OC)c(NC(=O)Cc2c(C)c3ccc(OC)c(C)c3oc2=O)c1	.	16%	.	.	.	.
COc1ccccc1CNc1nc(-c2ccccc2)cs1	.	14µM*	.	.	.	.
CCCC(=O)Oc1c(Sc2ccc(Cl)cc2)c(C)nn1-c1ccccc1	-2%	45µM*	-1	-14	-4%	5%
Cc1cccc(OCCCCn2c(CO)nc3ccccc32)c1	-10%	0%	.	.	-3%	1%
C/C(=N\NC(=S)NCc1ccccc1)c1ccc(Br)cc1	?	?	2	14	-3%	-2%
Cc1ccc(-c2nnn(CCCn3c(=O)c4c(ncn4C)n(C)c3=O)n2)cc1	.	7%	.	.	.	.
O=c1c(O)c(-c2ccccc2)oc2cc(O)cc(O)c12	1%	11%	.	.	3%	-3%
CCc1ccc(S(=O)(=O)c2cn(CC(=O)Nc3ccccc3C)c3ccc(F)cc3c2=O)cc1	.	9%	.	.	.	.
CCc1nnc(NS(=O)(=O)c2ccc(NC(=S)NC(=O)c3ccc(Br)cc3)cc2)s1	?	5.6µM*	1	-11	4%	-6%
N#C/C(=C\c1cc(Br)c(Br)o1)c1nc2ccccc2[nH]1	.	11µM*	.	.	.	.
Cc1ccc(-n2c(-c3ccccc3)cc(C=Nc3ccc(C)c(C)c3)c2-c2ccccc2)cc1	.	20µM*	.	.	.	.
O=C(NCc1ccccc1)C12CC3CCC(CC(C3)C1)C2	.	6%	.	.	.	.
CCCOc1ccc(C(C)NC(=O)c2ccc(C)nc2)cc1OC (stereo not drawn)	.	-17%	.	.	.	.
COC/C=C/C1=CC2=CC(=O)C(C)(OC(=O)c3cnc4ccccc4n3)C(=O)C2=CN1CCOC (stereo not drawn)	2%	?	0	13	-6%	0%
N#CC1=C(S)N(c2ccccc2)C(c2ccc(-c3ccc(Cl)c(Cl)c3)o2)NC1=O (stereo not drawn)	1%	18µM*	-1	3	0%	2%
